Reference: PubChem BioAssay AID588590 (National Center for Advancing Translational Sciences (NCATS), 2011)
Out of some 390,000 compounds screened, about 4,000 (1%) were called active. Entries that show only a call come without a potency. About 7% were inconclusive and are not listed. Calls come from the whole dose curve; as a rule, active = well fitted inhibition curve with a large enough effect; inconclusive = small, poorly fitted or top-dose-only effect, or another doubt; inactive = no such curve, though single readings can be large or run the other way. Only a selection was taken, and actives are over-represented in it overall.
Potency is the fitted concentration of half-maximal effect.

Each molecule was assayed against DNA polymerase iota (Homo sapiens) (UniProt Q9UNA4) (assay: qHTS for Inhibitors of Polymerase Iota). Conditions: Pol iota fluorescent replication assay, 10 min; series mostly up to 115 µM.
DNA polymerase iota (Homo sapiens), sequence (Q9UNA4 whole entry, looked up): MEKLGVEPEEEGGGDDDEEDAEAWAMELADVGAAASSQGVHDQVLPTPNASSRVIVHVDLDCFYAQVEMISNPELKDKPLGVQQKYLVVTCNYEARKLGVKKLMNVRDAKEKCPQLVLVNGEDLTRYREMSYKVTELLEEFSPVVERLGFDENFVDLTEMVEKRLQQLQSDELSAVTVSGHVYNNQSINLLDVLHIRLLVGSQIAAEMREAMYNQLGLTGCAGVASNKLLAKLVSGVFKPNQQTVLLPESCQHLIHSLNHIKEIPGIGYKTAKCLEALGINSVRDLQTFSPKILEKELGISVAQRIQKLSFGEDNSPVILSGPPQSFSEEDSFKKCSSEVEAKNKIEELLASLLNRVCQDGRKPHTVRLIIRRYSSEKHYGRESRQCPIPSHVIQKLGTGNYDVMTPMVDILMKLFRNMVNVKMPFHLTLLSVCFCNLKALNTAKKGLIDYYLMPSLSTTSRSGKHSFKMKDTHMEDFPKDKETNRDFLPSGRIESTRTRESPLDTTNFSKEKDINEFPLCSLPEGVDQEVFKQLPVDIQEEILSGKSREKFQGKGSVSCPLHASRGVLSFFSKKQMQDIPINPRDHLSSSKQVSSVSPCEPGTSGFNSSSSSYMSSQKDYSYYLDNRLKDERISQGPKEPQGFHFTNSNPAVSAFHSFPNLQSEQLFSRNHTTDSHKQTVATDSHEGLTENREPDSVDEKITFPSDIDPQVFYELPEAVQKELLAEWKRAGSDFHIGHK
From the text: DNA polymerases, such as Pol iota, are specifically involved in DNA repair. Pol iota specifically plays an important role in translesion synthesis, where the normal high-fidelity DNA polymerases cannot proceed and DNA synthesis stalls. […] Thus, while pol eta's (and most likely iota's) normal function is to protect humans against the deleterious consequences of DNA damage, under certain conditions they can have deleterious effects on human health. As a consequence, we propose to utilize a high throughput replication assay to identify small molecule inhibitors of pol iota.
In a collaboration between the National Institute of Child Health & Human Development (NICHD) and NIH Chemical Genomics Center, a high-throughput, fluorescent screen was developed to screen the NIH Molecular Libraries Small Molecule Repository (MLSMR). This screen is used to identify inhibitors of pol iota.
NIH Chemical Genomics Center [NCGC]
NIH Molecular Libraries Probe Centers Network [MLPCN]
Assay Submitter (PI): Roger Woodgate, NICHD)
Three microliters of reagents (buffer in column 3 and 4 as negative control and 10 nM Pol iota in columns 1, 2, and 5-48) will be dispensed into 1,536-well black solid-bottomed plate. Compounds (23 nL) will be transferred via Kalypsys pin tool equipped with 1536-pin array. The plates will then be incubated for 15 min at room temperature, and 1 µL substrate (50 nM final concentration) will be added to start the reaction and kinetically read twice at 0 min and 10 min on the Viewlux reader.
With COc1ccc(N2C(=O)/C(=C/c3ccco3)C(=O)NC2=S)cc1 the Potency was 4.47 µM (active).
In the case of c1csc(-c2nnc(COc3ccc4c(c3)OCO4)o2)c1, the Potency is reported as “inactive”.
For CCOC(=O)c1ccc(N2C(=O)c3[nH]nc(-c4ccccc4)c3C2c2ccc(C(C)C)cc2)cc1 (stereo not given), the Potency was “inactive”.
For O=S(=O)(Nc1ccc2[nH]ncc2c1)c1ccccc1Cl, the Potency was “inactive”.
COc1cc(C2c3cc4c(cc3C(O)C3COC(=O)C23)OCO4)cc(OC)c1OC (stereo not given) was tested, and the Potency was “inactive”.
CCOc1ccc(C(NC(=O)c2cc(OC)c(OC)c(OC)c2)c2cc(Cl)c3cccnc3c2O)cc1 (stereo not given) was tested, and the Potency was “inactive”.
Cc1ccc(C)c(NS(=O)(=O)c2ccc(OCC(=O)NCc3cccnc3)cc2)c1 was tested, and the Potency was “inactive”.
O=c1c2ccccc2nc(/C=C/c2ccc(F)cc2)n1-c1ccccc1O was tested, and the Potency was “inactive”.
For CCOCCCNC(=O)c1c(NC(=O)c2nc(SC)ncc2Cl)sc2c1CCCC2, the Potency was “inactive”.
For Cc1nnc(NCc2ccccc2)c2c1nnn2Cc1ccc(F)cc1, the Potency was “inactive”.
In the case of O=c1c2ccccc2nc(/C=C/c2ccco2)n1-c1ccccc1O, the Potency is reported as 44.7 µM (active).
With Cn1c(=O)oc2cc(S(=O)(=O)N3CCC(C(=O)Nc4ccc(OC(F)(F)F)cc4)CC3)ccc21 the Potency was “inactive”.
In the case of Cc1cc(/C=C2/C(=O)NC(=O)N(Cc3ccco3)C2=O)c(C)n1-c1ccc(C(=O)O)cc1, the Potency is reported as 14.1 µM (active).
For CC(C)N1C(=S)SC(C)(C)C1n1oc(=O)n(-c2ccc(Cl)c(Cl)c2)c1=O (stereo not given), the Potency was “inactive”.
With O=C(NCc1cccs1)c1ccc(Br)o1 the Potency was “inactive”.
CC(CCn1cccn1)NC(=O)CCc1nnc(CCc2ccccc2)o1 (stereo not given) was tested, and the Potency was “inactive”.
For CC(C)(C)c1ccc(C(=O)NCc2ccco2)cc1, the Potency was “inactive”.
For CO[C@H]1[C@@H](O)[C@@H](C)O[C@H](O[C@H]2[C@H](Oc3cccc4c(O)c5c(=O)oc6ccc(C)c7c(=O)oc(c34)c5c67)O[C@H](C)[C@H](O)[C@@H]2O)[C@@H]1O, the Potency was 20 µM (active).
For Cc1ccc(NC(=O)CN(C)CC(=O)Nc2cccc(F)c2)cc1[N+](=O)[O-], the Potency was “inactive”.
With CNCC[C@H](Oc1ccc(C(F)(F)F)cc1)c1ccccc1 the Potency was “inactive”.
For N#Cc1c(Cl)c(Cl)c(Cl)c(C#N)c1Cl, the Potency was 1.58 µM (active).
In the case of CC(=O)NBr, the Potency is reported as “inactive”.
Cc1ccccc1NC(=O)c1c(NC(=O)c2ccccc2F)sc2c1CCC(C)C2 (stereo not given) was tested, and the Potency was “inactive”.
For CC1=NNC(=O)C1Cc1c(Cl)cccc1Cl (stereo not given), the Potency was “inactive”.
For O=C1NC(=O)N(Cc2ccco2)C(=O)/C1=C\c1ccc(-c2ccc(F)cc2)o1, the Potency was 11.2 µM (active).
In the case of CC(=O)c1c(O)c(C)c(O)c(Cc2c(O)c3c(c(C(=O)/C=C/c4ccccc4)c2O)OC(C)(C)C=C3)c1O, the Potency is reported as 50.1 µM (active).
O=[N+]([O-])c1ccc(Cl)c(Cl)c1 was tested, and the Potency was “inactive”.
With Cc1ncoc1C(=O)NCCC(c1ccccc1)c1ccccc1 the Potency was “inactive”.
Cc1ccc(NC(=O)O/N=C/c2cccc([N+](=O)[O-])c2)cc1 was tested, and the Potency was “inactive”.
In the case of CC[C@H]1CN2CCc3cc(OC)c(OC)cc3[C@@H]2C[C@@H]1C[C@H]1NCCc2cc(OC)c(OC)cc21, the Potency is reported as “inactive”.
In the case of S=C(Nc1ccc(Br)cc1Cl)N1CCC2(CC1)OCCO2, the Potency is reported as “inactive”.
O=C(CN1CCCC1=O)NCCc1ccccc1 was tested, and the Potency was “inactive”.
In the case of O=C1c2ccccc2NC(c2ccccc2O)N1NS(=O)(=O)c1ccccc1 (stereo not given), the Potency is reported as “inactive”.
CC(C)(C)c1ccc(CN2C(=O)CN=C(c3ccccc3)c3ccccc32)cc1 was tested, and the Potency was “inactive”.
With O=C(C1CCN(S(=O)(=O)c2ccc(Br)s2)CC1)N1CCN(c2ccccc2)CC1 the Potency was “inactive”.
In the case of O=P1(Oc2ccccc2)CC(O)C(O)C(COCc2ccccc2)O1 (stereo not given), the Potency is reported as “inactive”.
In the case of O=C(Oc1ccc2c(c1)CCC2)N1CCOCC1, the Potency is reported as “inactive”.
With O=C1C=C(NS(=O)(=O)c2ccccc2)C(=O)c2ccccc21 the Potency was “inactive”.
For O=C(c1ccccc1[N+](=O)[O-])N1CCC2(CC1)OCCO2, the Potency was “inactive”.
In the case of CCOC(=O)c1ncn2c1[C@@H]1CCCN1C(=O)c1cc(OC)ccc1-2, the Potency is reported as “inactive”.
CCCCOP(=O)(c1ccc(N(C)C)cc1)C(O)c1cc(OC)ccc1OC (stereo not given) was tested, and the Potency was “inactive”.
CCCCN1C2CCC1CC(OC(c1ccc(F)cc1)c1ccc(F)cc1)C2 (stereo not given) was tested, and the Potency was “inactive”.
In the case of O=C1NC(=O)N(c2ccccc2)C(=O)/C1=C/c1ccc([N+](=O)[O-])s1, the Potency is reported as 11.2 µM (active).
With Cn1cc(/C=C/c2nc3ccccc3c(=O)n2-c2ccccc2)c2ccccc21 the Potency was “inactive”.
With O=c1[nH]c(=S)[nH]c(O)c1/C=C1\C=Nc2ccccc21 the Potency was “inactive”.
For CCc1ccccc1NC(=O)c1sc2nc3c(cc2c1N)CN(Cc1ccccc1)CC3, the Potency was “inactive”.
O=C1NC(=O)N(Cc2ccco2)C(=O)/C1=C\c1cccn1CCOc1ccccc1 was tested, and the Potency was 22.4 µM (active).
For CC(=O)c1ccc(OC(=O)N2CCOCC2)cc1, the Potency was “inactive”.
COc1cc([C@@H]2c3cc4c(cc3[C@H](OC(C)=O)[C@H]3COC(=O)[C@H]23)OCO4)cc(OC)c1OC was tested, and the Potency was “inactive”.
For O=C(O)/C=C/c1ccc2c(c1)OCO2, the Potency was “inactive”.
With CCOP(=O)(OCC)C(Nc1cccc(C)c1)c1ccc(F)cc1 (stereo not given) the Potency was “inactive”.
CCN(CC)C(=O)Oc1ccc(Br)cc1C(=O)Nc1ccc(F)c(Cl)c1 was tested, and the Potency was “inactive”.
For O=C(O)c1cc[c]([Sb](=[O])([OH])[OH])cc1[N+](=O)[O-], the Potency was 1 µM (active).
With O=C1CC(=O)N(Cc2ccccc2)C(=O)N1CCCCCCN1C(=O)CC(=O)N(Cc2ccccc2)C1=O the Potency was 17.8 µM (active).
With CCOC(=O)C(NS(=O)(=O)c1ccc(C)cc1)(C(F)(F)F)P(=O)(OCC(C)C)OCC(C)C (stereo not given) the Potency was “inactive”.
